PubChem BioAssay (Tox21)
Several values for one entry are separate records, joined by “and”; a condition that tells them apart may be missing. Equal entries are not always repeated. Results filed as inconclusive are left out. A call without a number means that no potency is given here. A structure can be active in one record and inactive in another. Activity calls are given as the source filed them. Unless noted, calls follow the shape of the dose curve; as a rule, active = well fitted curve in the direction sought with a large enough effect in the repeat runs; inconclusive = weak or mixed curves; inactive = no such curve, though single readings can be large; an effect the other way counts as inactive or inconclusive.

Legend:
[1] = Caspase-3/7 induction in HepG2 cells by small molecules, qHTS assay (AID 1346978); also: nearly all actives have a fitted effect of over 15% in size; also: potency is read from the fitted curve at half-maximal effect
In short: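 Wild-type HepG2 cells, 2,000/well, settled 5 hr at 37 C and 5% CO2, then compound-treated for 17 hr; caspase-3/7 activity read by luminescent Caspase-Glo 3/7 after 30 min at room temperature.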

[2] = Caspase-3/7 induction in CHO-K1 cells by small molecules, qHTS cell viability counter screen (AID 1346979); also: nearly all actives have a fitted effect of over 35% in size; also: potency is read from the fitted curve at half-maximal effect
In short: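 Wild-type CHO-K1 cells (1,500/well) treated with compound after 5 h plating; after 16 h at 37C, viability read as CellTiter-Fluor fluorescence following 1 h reagent incubation, in the same wells as the caspase read.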

[3] = Caspase-3/7 induction in CHO-K1 cells by small molecules, qHTS assay (AID 1346980); also: nearly all actives have a fitted effect of over 15% in size
In short: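 Wild-type CHO-K1 cells exposed to compounds for 17hr at 37 C, 5% CO2. Caspase-3/7 activity then measured by Caspase-Glo 3/7 luminescence after 30min at room temperature.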

[4] = Caspase-3/7 induction in HepG2 cells by small molecules, qHTS cell viability counter screen (AID 1346981); also: series mostly up to about 92 µM; nearly all actives have a fitted effect of over 30% in size
In short: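 Wild-type HepG2 cells (2,000/well) were allowed to settle for 5 hr at 37 C, 5% CO2, then dosed with compounds in DMSO by pin transfer. After 16 hr at 37 C, CellTiter-Fluor was added and fluorescence read 1 hr later.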

[5] = biological target: Nuclear receptor subfamily 1 group I member 2 (Homo sapiens) (UniProt O75469); test: Human pregnane X receptor (PXR) small molecule agonists, qHTS assay (AID 1346982); also: nearly all actives have a fitted effect of over 35% in size; also: potency is read from the fitted curve at half-maximal effect
In short: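 PXR-Luc HepG2 cells (CYP3A4 promoter-driven luciferase) were seeded in medium with 5% charcoal-stripped FBS, left 5 hr at 37 C, then exposed to compounds in DMSO for 24 hr. Luminescence was read after ONE-Glo addition.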

[6] = biological target: Acetylcholinesterase (Homo sapiens) (UniProt P22303); test: Acetylcholinesterase (AChE) small molecule antagonists: colormetric cell-based qHTS assay (AID 1347395; calls by dose curve; also: nearly all actives have a fitted effect of over 30% in size)
In short: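 SH-SY5Y cells attached overnight, exposed to compound 30 min at 37 C, then given DTNB/acetylthiocholine; after 90 min at 37 C, colorimetric thiocholine read gives cellular AChE activity.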

[7] = biological target: Acetylcholinesterase (Homo sapiens) (UniProt P22303); test: Acetylcholinesterase (AChE) small molecule antagonists: enzyme-based qHTS assay (AID 1347397; calls by dose curve; also: nearly all actives have a fitted effect of over 55% in size); conditions: Potency: AChE enzyme activity inhibition
In short: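 Recombinant human AChE (50 mU/mL) preincubated with compound 30 min at room temperature; acetylthiocholine plus DTNB then added, and thiocholine formation read colorimetrically after 10 min at room temperature. DMSO served as vehicle control.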

[8] = biological target: Acetylcholinesterase (Homo sapiens) (UniProt P22303); test: Acetylcholinesterase (AChE) small molecule antagonists: fluorescence cell-based qHTS assay (AID 1347398; calls by dose curve; also: nearly all actives have a fitted effect of over 50% in size); conditions: Potency: AChE activity
In short: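 SH-SY5Y cells (2000/well), attached overnight, incubated with compound 30 min at 37 C. Acetylthiocholine plus Thiolite Green then added for 40 min at room temperature. Thiocholine fluorescence (Ex/Em 490/520 nm) reports cellular AChE activity.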

[9] = biological target: Acetylcholinesterase (Homo sapiens) (UniProt P22303); test: Acetylcholinesterase (AChE) small molecule antagonists: enzyme-based qHTS assay with human liver microsomes (AID 1347399; calls by dose curve; also: nearly all actives have a fitted effect of over 60% in size); conditions: Potency: qHTS inhibition
In short: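 Recombinant human AChE (50 mU/mL in the enzyme mix) and human liver microsomes (0.25 mg/mL final) were preincubated with compound and NADPH (0.25 mg/mL final) for 30 min at 37 C. Acetylthiocholine/DTNB was then added; thiocholine was read colorimetrically after 10 min at room temperature.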

[10] = biological target: Cytochrome P450 2D6 (Homo sapiens) (UniProt P10635); test: Cytochrome P450 Family 2 Subfamily D Member 6 (CYP2D6) small molecule antagonists: luciferase reporter qHTS assay (AID 1671196); also: nearly all actives have a fitted effect of over 50% in size; also: potency is read from the fitted curve at half-maximal effect
In short: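 CYP2D6 enzyme–substrate mix was held with compound for 10 min at room temperature, then NADPH regeneration solution was added and the reaction ran 1 h at room temperature. Luciferin product was detected by luminescence after 20 min with detection reagent.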

[11] = biological target: Cytochrome P450 2C19 (Homo sapiens) (UniProt P33261); test: Cytochrome P450 Family 2 Subfamily C Member 19 (CYP2C19) small molecule antagonists: luciferase reporter qHTS assay (AID 1671197); also: nearly all actives have a fitted effect of over 65% in size; also: potency is read from the fitted curve at half-maximal effect
In short: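 Relative luminescence units recorded 20 min after the detection reagent stopped a 1 h, 37C CYP2C19 reaction on proluciferin substrate, which was started by NADPH regeneration following 10 min room-temperature compound preincubation; ketoconazole positive control.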

[12] = biological target: Voltage-gated inwardly rectifying potassium channel KCNH2 (Homo sapiens) (UniProt Q12809); test: Human Ether-a-go-go-Related Gene (hERG) channel small molecule antagonists: fluorescence cell-based qHTS assay (AID 1671200); also: nearly all actives have a fitted effect of over 50% in size; also: potency is read from the fitted curve at half-maximal effect
In short: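 hERG-U2OS cells plated overnight at 37 C, loaded with FluxOR II dye 1 h at RT in dark; after 10 min, thallium stimulus added. Fluorescence (480/540 nm) read kinetically for 2 min at 1 s intervals.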

[13] = biological target: Cytochrome P450 3A4 (Homo sapiens) (UniProt P08684); test: Cytochrome P450 Family 3 Subfamily A Member 4 (CYP3A4) small molecule antagonists: luciferase reporter qHTS assay (AID 1671201); also: nearly all actives have a fitted effect of over 50% in size; also: potency is read from the fitted curve at half-maximal effect
In short: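 P450-Glo CYP3A4 luminescent assay: compounds preincubated 10 min at room temperature with enzyme and proluciferin substrate, NADPH regeneration added, 1 h room-temperature reaction, stopped with luciferin detection reagent; luminescence read after 20 min. Ketoconazole positive control.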

[14] = biological target: Cytochrome P450 2C9 (Homo sapiens) (UniProt P11712); test: Cytochrome P450 Family 2 Subfamily C Member 9 (CYP2C9) small molecule antagonists: luciferase reporter qHTS assay (AID 1671198); also: nearly all actives have a fitted effect of over 50% in size; also: potency is read from the fitted curve at half-maximal effect
In short: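 P450-Glo proluciferin substrate with CYP2C9 enzyme; 10 min RT preincubation, then NADPH regeneration 1 h at 37C; luciferin detection reagent 20 min RT, luminescence in relative luminescence units.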

[15] = biological target: Cytochrome P450 1A2 (Homo sapiens) (UniProt P05177); test: Cytochrome P450 Family 1 Subfamily A Member 2 (CYP1A2) small molecule antagonists: luciferase reporter qHTS assay (AID 1671199); also: nearly all actives have a fitted effect of over 50% in size; also: potency is read from the fitted curve at half-maximal effect
In short: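 Human CYP1A2 activity measured with a P450-Glo proluciferin substrate; compounds in DMSO preincubated 10 min at room temperature with enzyme-substrate mix, then NADPH regeneration system added for 1 h. Luciferin detection reagent, 20 min, luminescence read.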

[16] = biological target: Nuclear receptor subfamily 1 group I member 2 (Homo sapiens) (UniProt O75469); test: CYP3A4 induction through human pregnane X receptor (PXR) by small molecules, qHTS assay (AID 1346984); also: nearly all actives have a fitted effect of over 40% in size
In short: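 DPX-2 cells (HepG2 co-transfected with PXR and CYP3A4 promoter-luciferase) treated with compounds 24 h at 37C; luciferin-IPA CYP3A4 substrate 3uM final added for 3 h, then One-Glo; luminescence read. qHTS format.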

[17] = biological target: Nuclear receptor subfamily 1 group I member 2 (Homo sapiens) (UniProt O75469); test: Human pregnane X receptor (PXR) activation by small molecules, qHTS assay (AID 1346985); also: nearly all actives have a fitted effect of over 40% in size
In short: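 DPX-2 cells (HepG2 co-transfected with a PXR response element and a CYP3A4-promoter luciferase construct) were seeded at 2,000 per well, rested 5 hr at 37C, then exposed to DMSO-dissolved compounds for 24 hr. Activation was read as luciferase luminescence.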

Chain of Cytochrome P450 2C9 (Homo sapiens) (P11712 whole entry, looked up): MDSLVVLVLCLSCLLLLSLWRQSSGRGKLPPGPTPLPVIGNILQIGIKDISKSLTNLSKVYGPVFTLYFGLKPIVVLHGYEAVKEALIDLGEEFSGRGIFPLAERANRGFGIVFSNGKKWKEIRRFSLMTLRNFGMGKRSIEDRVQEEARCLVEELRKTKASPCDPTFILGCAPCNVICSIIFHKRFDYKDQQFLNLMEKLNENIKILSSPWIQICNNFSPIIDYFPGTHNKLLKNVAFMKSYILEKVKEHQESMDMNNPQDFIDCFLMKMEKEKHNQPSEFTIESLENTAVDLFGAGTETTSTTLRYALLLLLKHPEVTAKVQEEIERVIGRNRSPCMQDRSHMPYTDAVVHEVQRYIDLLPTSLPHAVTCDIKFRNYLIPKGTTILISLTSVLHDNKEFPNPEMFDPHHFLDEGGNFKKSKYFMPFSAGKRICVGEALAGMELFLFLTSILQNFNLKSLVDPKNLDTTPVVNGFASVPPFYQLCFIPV
Chain of Cytochrome P450 1A2 (Homo sapiens) (P05177 whole entry, looked up): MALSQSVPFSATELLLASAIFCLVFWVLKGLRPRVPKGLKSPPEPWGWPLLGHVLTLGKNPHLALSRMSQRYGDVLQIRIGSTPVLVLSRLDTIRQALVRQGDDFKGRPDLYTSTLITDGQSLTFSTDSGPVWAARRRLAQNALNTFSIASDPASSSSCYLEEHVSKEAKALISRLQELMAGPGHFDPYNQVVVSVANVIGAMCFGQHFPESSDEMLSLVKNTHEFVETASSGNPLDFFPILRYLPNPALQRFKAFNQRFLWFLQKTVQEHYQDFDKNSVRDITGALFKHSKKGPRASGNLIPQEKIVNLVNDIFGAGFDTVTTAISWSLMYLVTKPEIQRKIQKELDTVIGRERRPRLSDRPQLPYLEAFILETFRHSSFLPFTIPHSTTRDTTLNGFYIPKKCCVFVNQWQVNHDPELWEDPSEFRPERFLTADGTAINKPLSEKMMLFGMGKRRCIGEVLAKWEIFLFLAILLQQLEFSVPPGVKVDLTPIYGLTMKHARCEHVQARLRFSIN
Chain of Cytochrome P450 2C19 (Homo sapiens) (P33261 whole entry, looked up): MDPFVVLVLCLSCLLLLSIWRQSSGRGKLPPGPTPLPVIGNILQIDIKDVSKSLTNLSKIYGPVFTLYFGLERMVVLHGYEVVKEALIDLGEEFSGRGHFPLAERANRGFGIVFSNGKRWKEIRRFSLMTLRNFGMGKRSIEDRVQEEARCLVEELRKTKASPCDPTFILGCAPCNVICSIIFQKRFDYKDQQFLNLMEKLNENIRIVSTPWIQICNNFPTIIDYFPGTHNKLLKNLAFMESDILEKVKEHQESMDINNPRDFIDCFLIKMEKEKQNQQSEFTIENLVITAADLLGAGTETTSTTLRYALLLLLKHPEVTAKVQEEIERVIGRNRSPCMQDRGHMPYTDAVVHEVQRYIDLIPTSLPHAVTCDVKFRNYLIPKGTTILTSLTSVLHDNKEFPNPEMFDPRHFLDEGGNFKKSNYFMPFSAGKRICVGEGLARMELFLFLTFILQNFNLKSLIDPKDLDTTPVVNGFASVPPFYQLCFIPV
Chain of Voltage-gated inwardly rectifying potassium channel KCNH2 (Homo sapiens) (Q12809 whole entry, looked up): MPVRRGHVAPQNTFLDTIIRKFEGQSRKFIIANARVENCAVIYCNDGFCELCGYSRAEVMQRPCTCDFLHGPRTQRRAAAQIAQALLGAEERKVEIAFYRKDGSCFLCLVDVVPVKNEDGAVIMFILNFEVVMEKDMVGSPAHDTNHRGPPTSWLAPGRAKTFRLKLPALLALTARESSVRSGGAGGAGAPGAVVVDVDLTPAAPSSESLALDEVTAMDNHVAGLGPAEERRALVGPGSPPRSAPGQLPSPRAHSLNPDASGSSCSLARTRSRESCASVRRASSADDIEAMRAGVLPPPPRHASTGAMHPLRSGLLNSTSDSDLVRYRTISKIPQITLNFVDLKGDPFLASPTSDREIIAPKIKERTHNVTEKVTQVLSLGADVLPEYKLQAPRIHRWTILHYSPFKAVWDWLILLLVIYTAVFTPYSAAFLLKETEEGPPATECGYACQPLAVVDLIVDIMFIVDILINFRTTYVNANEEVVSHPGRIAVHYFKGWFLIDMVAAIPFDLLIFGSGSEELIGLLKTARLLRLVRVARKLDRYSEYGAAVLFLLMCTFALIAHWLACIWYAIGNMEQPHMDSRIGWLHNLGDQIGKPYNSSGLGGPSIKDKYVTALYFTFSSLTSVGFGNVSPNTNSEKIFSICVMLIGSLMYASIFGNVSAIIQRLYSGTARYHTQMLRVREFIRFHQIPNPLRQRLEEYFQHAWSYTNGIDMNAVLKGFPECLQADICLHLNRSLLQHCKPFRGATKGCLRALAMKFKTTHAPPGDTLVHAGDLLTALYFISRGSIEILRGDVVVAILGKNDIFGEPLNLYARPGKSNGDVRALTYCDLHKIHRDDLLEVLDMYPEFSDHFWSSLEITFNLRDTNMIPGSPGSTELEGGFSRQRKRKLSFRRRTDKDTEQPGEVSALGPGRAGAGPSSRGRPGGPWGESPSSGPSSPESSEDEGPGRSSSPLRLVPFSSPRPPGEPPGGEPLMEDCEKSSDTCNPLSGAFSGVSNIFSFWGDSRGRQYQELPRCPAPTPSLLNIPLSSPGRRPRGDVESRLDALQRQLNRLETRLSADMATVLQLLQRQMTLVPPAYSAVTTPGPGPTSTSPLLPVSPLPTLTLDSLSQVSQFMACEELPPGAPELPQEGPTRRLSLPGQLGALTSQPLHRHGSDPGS
Chain of Nuclear receptor subfamily 1 group I member 2 (Homo sapiens) (O75469 whole entry, looked up): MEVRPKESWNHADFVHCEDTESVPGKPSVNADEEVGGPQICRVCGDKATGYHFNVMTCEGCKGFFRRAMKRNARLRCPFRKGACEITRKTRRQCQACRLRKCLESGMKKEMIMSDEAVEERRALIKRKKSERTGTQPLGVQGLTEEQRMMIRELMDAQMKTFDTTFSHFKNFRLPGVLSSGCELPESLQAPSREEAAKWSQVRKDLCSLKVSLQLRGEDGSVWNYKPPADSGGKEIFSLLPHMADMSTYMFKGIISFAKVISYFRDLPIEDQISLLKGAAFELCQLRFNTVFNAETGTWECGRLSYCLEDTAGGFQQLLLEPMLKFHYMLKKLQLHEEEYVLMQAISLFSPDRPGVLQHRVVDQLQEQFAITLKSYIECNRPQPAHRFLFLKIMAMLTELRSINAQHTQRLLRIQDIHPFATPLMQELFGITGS
Chain of Cytochrome P450 2D6 (Homo sapiens) (P10635 whole entry, looked up): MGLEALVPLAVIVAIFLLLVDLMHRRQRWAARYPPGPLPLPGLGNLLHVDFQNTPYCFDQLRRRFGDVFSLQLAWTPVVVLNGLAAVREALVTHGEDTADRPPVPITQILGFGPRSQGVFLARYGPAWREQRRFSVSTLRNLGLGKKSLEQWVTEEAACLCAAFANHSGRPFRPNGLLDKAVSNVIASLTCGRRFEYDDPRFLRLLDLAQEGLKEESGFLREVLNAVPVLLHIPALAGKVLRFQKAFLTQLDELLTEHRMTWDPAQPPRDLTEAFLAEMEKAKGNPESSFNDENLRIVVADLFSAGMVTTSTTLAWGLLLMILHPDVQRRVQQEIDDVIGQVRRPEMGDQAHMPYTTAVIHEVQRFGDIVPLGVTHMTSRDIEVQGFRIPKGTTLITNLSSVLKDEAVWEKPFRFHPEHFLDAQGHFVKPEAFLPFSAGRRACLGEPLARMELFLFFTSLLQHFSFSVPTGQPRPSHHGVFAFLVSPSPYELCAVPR
Chain of Cytochrome P450 3A4 (Homo sapiens) (P08684 whole entry, looked up): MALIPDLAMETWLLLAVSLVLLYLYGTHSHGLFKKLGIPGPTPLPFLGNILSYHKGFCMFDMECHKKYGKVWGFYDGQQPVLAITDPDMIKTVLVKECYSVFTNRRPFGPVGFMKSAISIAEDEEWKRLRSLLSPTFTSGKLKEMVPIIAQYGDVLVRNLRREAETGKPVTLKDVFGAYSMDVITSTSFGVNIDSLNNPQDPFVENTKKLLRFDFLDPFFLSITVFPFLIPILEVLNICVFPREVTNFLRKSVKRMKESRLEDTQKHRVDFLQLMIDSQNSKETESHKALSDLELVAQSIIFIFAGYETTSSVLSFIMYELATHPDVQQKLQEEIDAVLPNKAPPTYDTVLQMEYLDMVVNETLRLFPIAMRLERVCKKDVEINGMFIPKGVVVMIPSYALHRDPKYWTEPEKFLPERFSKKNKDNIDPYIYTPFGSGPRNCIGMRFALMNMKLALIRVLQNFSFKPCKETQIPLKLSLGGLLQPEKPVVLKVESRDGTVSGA
Chain of Acetylcholinesterase (Homo sapiens) (P22303 whole entry, looked up): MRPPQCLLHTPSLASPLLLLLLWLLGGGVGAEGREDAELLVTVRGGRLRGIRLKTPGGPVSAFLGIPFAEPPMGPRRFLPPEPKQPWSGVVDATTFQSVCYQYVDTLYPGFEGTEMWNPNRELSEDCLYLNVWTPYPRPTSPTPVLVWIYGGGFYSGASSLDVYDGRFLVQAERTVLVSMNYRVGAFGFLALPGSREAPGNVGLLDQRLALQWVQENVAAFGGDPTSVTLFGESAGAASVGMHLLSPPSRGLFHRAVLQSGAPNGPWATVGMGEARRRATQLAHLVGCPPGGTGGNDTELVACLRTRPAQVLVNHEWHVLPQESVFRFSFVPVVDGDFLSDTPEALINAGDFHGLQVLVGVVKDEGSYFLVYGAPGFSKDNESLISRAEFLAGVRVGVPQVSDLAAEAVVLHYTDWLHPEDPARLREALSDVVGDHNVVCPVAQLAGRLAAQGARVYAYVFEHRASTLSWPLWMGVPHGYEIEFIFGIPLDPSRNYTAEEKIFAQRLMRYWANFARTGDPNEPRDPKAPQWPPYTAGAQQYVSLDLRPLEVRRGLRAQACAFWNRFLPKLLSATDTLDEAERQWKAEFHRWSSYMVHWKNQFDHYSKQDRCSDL

CC(c1ccc(O)cc1)c1ccc(O)cc1
Potency [1]: inactive
Potency [2]: inactive
Potency [3]: inactive
Potency [4]: inactive
Potency [5]: 45.5 µM (active) and 61.1 µM (active)
Potency [6]: inactive
Potency [7]: inactive
Potency [8]: inactive
Potency [9]: inactive
Potency [10]: 33.4 µM (active) and inactive
Potency [11]: 21 µM (active) and inactive
Potency [12]: 51.5 µM (active) and inactive
Potency [13]: 42 µM (active)

C[As+](C)(C)CC(=O)[O-]
Potency [1]: inactive
Potency [2]: inactive
Potency [3]: inactive
Potency [4]: inactive
Potency [5]: inactive
Potency [6]: inactive
Potency [7]: inactive
Potency [8]: inactive
Potency [9]: inactive
Potency [10]: inactive
Potency [11]: inactive
Potency [14]: inactive
Potency [15]: inactive
Potency [12]: inactive
Potency [13]: inactive

C=CCOC(N)=O
Potency [1]: inactive
Potency [2]: inactive
Potency [3]: inactive
Potency [4]: inactive
Potency [5]: inactive
Potency [6]: inactive
Potency [7]: inactive
Potency [8]: inactive
Potency [9]: inactive
Potency [10]: inactive
Potency [11]: inactive
Potency [14]: inactive
Potency [12]: inactive
Potency [13]: inactive

CNC(C)Cc1ccc2c(c1)OCO2 (centres undefined)
Potency [1]: inactive
Potency [2]: inactive
Potency [3]: inactive
Potency [4]: inactive
Potency [5]: inactive
Potency [6]: inactive
Potency [7]: inactive
Potency [8]: inactive
Potency [9]: inactive
Potency [10]: 491 nM (active)
Potency [11]: inactive
Potency [14]: inactive
Potency [15]: inactive
Potency [12]: inactive
Potency [13]: inactive

N#CCCSCCC#N
Potency [1]: inactive
Potency [2]: inactive
Potency [3]: inactive
Potency [4]: inactive
Potency [5]: inactive
Potency [6]: inactive
Potency [7]: inactive
Potency [8]: inactive
Potency [9]: inactive
Potency [10]: inactive
Potency [11]: inactive
Potency [14]: inactive
Potency [12]: inactive

CCN
Potency [1]: inactive
Potency [2]: inactive
Potency [3]: inactive
Potency [4]: inactive
Potency [5]: inactive
Potency [6]: inactive
Potency [7]: inactive
Potency [8]: inactive
Potency [9]: inactive
Potency [10]: inactive
Potency [11]: inactive
Potency [14]: inactive
Potency [12]: inactive
Potency [13]: inactive

CC(C)C(=O)Cl
Potency [1]: inactive
Potency [2]: inactive
Potency [3]: inactive
Potency [4]: inactive
Potency [5]: inactive
Potency [6]: inactive
Potency [7]: inactive
Potency [8]: inactive
Potency [9]: inactive
Potency [10]: inactive
Potency [11]: inactive
Potency [14]: inactive
Potency [15]: inactive
Potency [12]: inactive

N#Cc1ccc(O)cc1
Potency [1]: inactive
Potency [2]: inactive
Potency [3]: inactive
Potency [4]: inactive
Potency [5]: inactive
Potency [6]: inactive
Potency [7]: inactive
Potency [8]: inactive
Potency [9]: inactive
Potency [10]: inactive
Potency [11]: 89.4 µM (active)
Potency [15]: inactive
Potency [12]: inactive
Potency [13]: inactive

C[C@]12Cc3nonc3C[C@@H]1CC[C@@H]1[C@@H]2CC[C@@]2(C)[C@H]1CC[C@]2(C)O
Potency [1]: inactive
Potency [2]: 11.9 µM (active)
Potency [3]: inactive
Potency [4]: inactive
Potency [5]: 29.8 µM (active)
Potency [16]: inactive
Potency [17]: inactive
Potency [6]: inactive
Potency [7]: inactive
Potency [8]: inactive
Potency [9]: inactive
Potency [10]: inactive
Potency [11]: 17.4 µM (active)
Potency [14]: 24.5 µM (active)
Potency [15]: inactive
Potency [12]: inactive

Cc1ccc(C(=O)Cl)cc1
Potency [1]: inactive
Potency [2]: inactive
Potency [3]: inactive
Potency [4]: inactive
Potency [5]: inactive
Potency [6]: inactive
Potency [7]: inactive
Potency [8]: inactive
Potency [9]: inactive
Potency [10]: inactive
Potency [14]: inactive
Potency [15]: inactive
Potency [12]: inactive

Clc1ccc(-c2ccccc2)cc1
Potency [1]: inactive
Potency [2]: inactive
Potency [3]: inactive
Potency [4]: inactive
Potency [5]: inactive
Potency [6]: inactive
Potency [7]: inactive
Potency [8]: inactive
Potency [9]: inactive
Potency [10]: inactive
Potency [14]: inactive
Potency [15]: 39.9 µM (active)
Potency [12]: inactive

CCCN(CC)CC1COC2(CCC(C(C)(C)C)CC2)O1 (centres undefined)
Potency [1]: inactive
Potency [2]: inactive
Potency [3]: inactive
Potency [4]: inactive
Potency [5]: inactive
Potency [6]: inactive
Potency [7]: inactive
Potency [8]: inactive
Potency [9]: inactive
Potency [10]: 12600 nM (active)
Potency [11]: 11.2 µM (active)

CCCCCCCCc1ccc(O)cc1
Potency [1]: 43.5 µM (active)

N#Cc1ccccc1Cl
Potency [1]: inactive
Potency [2]: inactive
Potency [3]: inactive
Potency [4]: inactive
Potency [5]: inactive
Potency [6]: inactive
Potency [7]: inactive
Potency [8]: inactive
Potency [9]: inactive
Potency [10]: inactive
Potency [11]: inactive
Potency [14]: inactive
Potency [15]: inactive
Potency [12]: inactive
Potency [13]: inactive

Cc1cc(C)cc(OP(=O)(Oc2cc(C)cc(C)c2)Oc2cc(C)cc(C)c2)c1
Potency [1]: inactive
Potency [2]: inactive
Potency [3]: inactive
Potency [4]: inactive
Potency [5]: 8.77 µM (active)
Potency [6]: inactive
Potency [7]: inactive
Potency [8]: inactive
Potency [9]: inactive
Potency [10]: inactive
Potency [11]: 9.08 µM (active)
Potency [14]: 5.73 µM (active)
Potency [15]: 22.8 µM (active)
Potency [13]: 2.03 µM (active)

CC(Cl)CN(C)C (centres undefined)
Potency [1]: inactive
Potency [2]: inactive
Potency [3]: inactive
Potency [4]: inactive
Potency [5]: inactive
Potency [6]: inactive
Potency [7]: inactive
Potency [8]: inactive
Potency [9]: inactive
Potency [10]: inactive
Potency [11]: inactive
Potency [14]: inactive
Potency [15]: inactive
Potency [12]: inactive
Potency [13]: inactive

CCCCCCCCCCCCBr
Potency [1]: inactive
Potency [2]: inactive
Potency [3]: inactive
Potency [4]: inactive
Potency [5]: inactive
Potency [6]: inactive
Potency [7]: inactive
Potency [8]: inactive
Potency [9]: inactive
Potency [10]: inactive
Potency [11]: inactive
Potency [14]: inactive
Potency [12]: inactive
Potency [13]: inactive
